In PubChem BioAssay (NCATS):
Results filed as inconclusive are left out. Unmarked numbers belong to inactive results. Calls of active or inactive are those of the source. Unless noted, the call rests on the fitted dose curve.

Tested on: not listed separately
Test: qHTS for Inhibitors of the Functional Ribonucleoprotein Complex (vRNP) of Lymphocytic Choriomeningitis Arenaviruses (LCMV): Viability assay - alamar blue signal for LCMV Primary Screen (AID 1347085; calls by dose curve; tested in HEK293 reporter line; further: nearly all actives have a fitted effect of over 80% in size)
Conditions: alamar blue viability counter-screen, LCMV vRNP screen cells; series mostly up to 57.5 µM; activity change, negative = lower viability: at the top concentration
On the % scale 0 is the no-effect control and ±100 the full control effect.

Row | Compound | activity change, negative = lower viability [%] | Potency
1 | Oc1cc2c(cc1O)CN(C(=S)NCCc1ccc(Cl)cc1)CCC2 | -2.42 | 
2 | CN(C)c1nc(N)c(C(=O)N=C(N)N)nc1Cl | 0.629 | 
3 | CCCCCCCCCCCCCCC[C@H](O)[C@H](N)CO |  | inactive
4 | O=C(O)C1=CCCNC1 |  | inactive
5 | COC(=O)c1c(C)[nH]c(C)c1C(=O)c1ccccc1Cc1ccccc1 | 14.4 | 
6 | CN[C@H](CC(=O)O)C(=O)O |  | inactive
7 | O=c1ccc2c(OCCCCc3ccccc3)c3ccoc3cc2o1 | 14.6 | 
8 | NCCSSCCN | 16.3 | 
9 | O=c1onc2n1-c1cc(Br)ccc1OC2 | -4.63 | 
10 | Cc1ccc([N+](=O)[O-])cc1S(=O)(=O)N(C)C | -2.49 | 
11 | N[C@H](C(=O)O)[C@H](O)C(=O)O |  | inactive
12 | O=C(O)c1cc(=O)cc(C(=O)O)[nH]1 | 14.2 | 
13 | Nc1ccc(-c2ccc3ccccc3n2)cc1 | -2.84 | 
14 | O=C(O)c1cc2cc(F)ccc2[nH]1 | 1.11 | 
15 | CC[N+](CC)(CC)CC(=O)Nc1c(C)cccc1C | 3 | 
16 | CCCN(CC1CC1)c1nc(C)nc(Nc2c(Cl)cc(Cl)cc2Cl)c1Cl | 44.4 | 
17 | CNCCNS(=O)(=O)c1cccc2cnccc12 | -6.53 | 
18 | NC1(C(=O)O)CCCCC1 | 0.416 | 
19 | Cc1nc(N=Nc2ccc(S(=O)(=O)O)cc2S(=O)(=O)O)c(COP(=O)(O)O)c(C=O)c1O | 4.13 | 
20 | C/C(=C\c1ccc(C(=O)O)cc1)c1ccc2c(c1)C(C)(C)CCC2(C)C | 11.8 | 

Row | Compound | activity change, negative = lower viability [%] | Potency
21 | COc1ccc2c(c1)c(CC(=O)O)c(C)n2Cc1ccc(Cl)cc1 | 2.46 | 
22 | CSC(=N)N | -0.229 | 
23 | C#CCn1c(=O)c2c(ncn2C)n(C)c1=O | 16.3 | 
24 | COc1cc2c(CCNC(C)=O)c[nH]c2cc1O |  | inactive
25 | CCN(CC)CCOC(=O)c1cc(Cl)c(N)cc1OC | 3.58 | 
26 | COc1ccccc1N1CCN(CCCCN2C(=O)c3ccccc3C2=O)CC1 | -4.27 | 
27 | O=C(O)/C(=C/c1c(C(=O)O)[nH]c2cc(Cl)cc(Cl)c12)c1ccccc1 | 8.05 | 
28 | Cn1c(=O)c2[nH]c(-c3ccc(S(=O)(=O)O)cc3)nc2n(C)c1=O | 10.6 | 
29 | NCCNS(=O)(=O)c1cccc2c(Cl)cccc12 | 11.4 | 
30 | COc1cc(/C=C(\C#N)C(=O)c2ccc(O)c(O)c2)cc(I)c1O | 4.32 | 
31 | COc1ccc(C(=O)NCc2cccnc2)cc1C(=O)NCc1cccnc1 | -6.7 | 
32 | NC1(C(=O)O)CC1 |  | inactive
33 | Cn1c(=O)c2[nH]c(C3CCCC3)nc2n(C)c1=O | 17.9 | 
34 | NC(=O)C(=O)O | 6.24 | 
35 | Cn1c(=O)[nH]c2ncn(C)c2c1=O |  | inactive
36 | N#C/C(=C\c1ccc(O)c(O)c1)C(=O)c1ccc(O)c(O)c1 | 0.416 | 
37 | CN1CCN(c2nc3cc(C(F)(F)F)ccc3n3cccc23)CC1 | 2.18 | 
38 | NCCCCN |  | inactive
39 | CC1(C)CCC=[N+]1[O-] | 19.5 | 
40 | C[C@H](O)C(=O)C1=Nc2c(nc(N)[nH]c2=O)NC1 |  | inactive

Target: Nucleoprotein (Lymphocytic choriomeningitis virus (strain Armstrong)) (UniProt P09992)
Test: qHTS for Inhibitors of the Functional Ribonucleoprotein Complex (vRNP) of Lymphocytic Choriomeningitis Arenaviruses (LCMV): LCMV Primary Screen - GLuc reporter signal (AID 1347086); further: nearly all actives have a fitted effect of over 70% in size
Conditions: LCMV minigenome vRNP cell assay, Gaussia luciferase reporter; series mostly up to 57.5 µM; activity change, negative = inhibition: at the top concentration

Sequence of Nucleoprotein (Lymphocytic choriomeningitis virus (strain Armstrong)) (P09992 whole entry, looked up): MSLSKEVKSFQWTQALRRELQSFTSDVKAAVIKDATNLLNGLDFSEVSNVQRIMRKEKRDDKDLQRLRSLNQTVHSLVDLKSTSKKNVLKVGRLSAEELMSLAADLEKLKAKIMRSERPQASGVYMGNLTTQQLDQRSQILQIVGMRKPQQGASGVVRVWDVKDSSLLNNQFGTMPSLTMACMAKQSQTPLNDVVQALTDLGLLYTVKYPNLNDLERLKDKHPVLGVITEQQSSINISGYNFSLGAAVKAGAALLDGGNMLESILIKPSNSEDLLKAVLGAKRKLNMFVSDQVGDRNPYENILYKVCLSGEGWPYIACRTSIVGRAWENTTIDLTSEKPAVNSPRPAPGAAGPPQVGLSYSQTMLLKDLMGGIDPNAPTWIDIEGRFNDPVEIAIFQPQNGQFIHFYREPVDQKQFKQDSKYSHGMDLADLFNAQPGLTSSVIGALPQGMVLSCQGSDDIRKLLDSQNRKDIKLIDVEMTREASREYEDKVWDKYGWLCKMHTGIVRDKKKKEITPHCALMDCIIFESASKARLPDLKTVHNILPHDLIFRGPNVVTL

Row | Compound | activity change, negative = inhibition [%] | Potency
41 | Oc1cc2c(cc1O)CN(C(=S)NCCc1ccc(Cl)cc1)CCC2 | 10 | 
42 | CN(C)c1nc(N)c(C(=O)N=C(N)N)nc1Cl | 4.68 | 
43 | CCCCCCCCCCCCCCC[C@H](O)[C@H](N)CO |  | inactive
44 | O=C(O)C1=CCCNC1 |  | inactive
45 | COC(=O)c1c(C)[nH]c(C)c1C(=O)c1ccccc1Cc1ccccc1 | -4.45 | 
46 | CN[C@H](CC(=O)O)C(=O)O |  | inactive
47 | O=c1ccc2c(OCCCCc3ccccc3)c3ccoc3cc2o1 | 2.24 | 
48 | NCCSSCCN | 16.4 | 
49 | O=c1onc2n1-c1cc(Br)ccc1OC2 | 0.189 | 
50 | Cc1ccc([N+](=O)[O-])cc1S(=O)(=O)N(C)C | 31.6 | 
51 | N[C@H](C(=O)O)[C@H](O)C(=O)O |  | inactive
52 | O=C(O)c1cc(=O)cc(C(=O)O)[nH]1 | -0.297 | 
53 | Nc1ccc(-c2ccc3ccccc3n2)cc1 | -20 | 
54 | O=C(O)c1cc2cc(F)ccc2[nH]1 | 2.36 | 
55 | CC[N+](CC)(CC)CC(=O)Nc1c(C)cccc1C | 8.63 | 
56 | CCCN(CC1CC1)c1nc(C)nc(Nc2c(Cl)cc(Cl)cc2Cl)c1Cl | 1.97 | 
57 | CNCCNS(=O)(=O)c1cccc2cnccc12 | 9.16 | 
58 | NC1(C(=O)O)CCCCC1 | 6.26 | 
59 | Cc1nc(N=Nc2ccc(S(=O)(=O)O)cc2S(=O)(=O)O)c(COP(=O)(O)O)c(C=O)c1O | 8.34 | 
60 | C/C(=C\c1ccc(C(=O)O)cc1)c1ccc2c(c1)C(C)(C)CCC2(C)C | -1.26 | 

Row | Compound | activity change, negative = inhibition [%] | Potency
61 | COc1ccc2c(c1)c(CC(=O)O)c(C)n2Cc1ccc(Cl)cc1 | 19 | 
62 | CSC(=N)N | 12.6 | 
63 | C#CCn1c(=O)c2c(ncn2C)n(C)c1=O | 9.84 | 
64 | COc1cc2c(CCNC(C)=O)c[nH]c2cc1O |  | inactive
65 | CCN(CC)CCOC(=O)c1cc(Cl)c(N)cc1OC | 28.6 | 
66 | COc1ccccc1N1CCN(CCCCN2C(=O)c3ccccc3C2=O)CC1 | 29.3 | 
67 | O=C(O)/C(=C/c1c(C(=O)O)[nH]c2cc(Cl)cc(Cl)c12)c1ccccc1 | 2.72 | 
68 | Cn1c(=O)c2[nH]c(-c3ccc(S(=O)(=O)O)cc3)nc2n(C)c1=O | -5.79 | 
69 | NCCNS(=O)(=O)c1cccc2c(Cl)cccc12 | -30.9 | 
70 | COc1cc(/C=C(\C#N)C(=O)c2ccc(O)c(O)c2)cc(I)c1O | 9.29 | 
71 | COc1ccc(C(=O)NCc2cccnc2)cc1C(=O)NCc1cccnc1 | 20.3 | 
72 | NC1(C(=O)O)CC1 |  | inactive
73 | Cn1c(=O)c2[nH]c(C3CCCC3)nc2n(C)c1=O | 37.7 | 
74 | NC(=O)C(=O)O | 0.0401 | 
75 | Cn1c(=O)[nH]c2ncn(C)c2c1=O |  | inactive
76 | N#C/C(=C\c1ccc(O)c(O)c1)C(=O)c1ccc(O)c(O)c1 | 18.9 | 
77 | CN1CCN(c2nc3cc(C(F)(F)F)ccc3n3cccc23)CC1 | -11.7 | 
78 | NCCCCN |  | inactive
79 | CC1(C)CCC=[N+]1[O-] | 10.6 | 
80 | C[C@H](O)C(=O)C1=Nc2c(nc(N)[nH]c2=O)NC1 |  | inactive
